# Data: paper PMC11062922 (Nature Chemical Biology, 2023)
# Like-named read-outs stand apart in the source and are kept apart here.
# Experiments:
# Parameters in all cases: species or system human, MV4-11 + K-562 + COLO205 + SK-N-BE2 + OVCAR-8
# [1] = tested on: DYRK1A; conditions: read-out: apparent Kd, n = 1
# [2] = tested on: LATS1; conditions: read-out: apparent Kd, n = 1
# [3] = tested on: MARK4; conditions: read-out: apparent Kd, n = 1
# [4] = tested on: PRKAA1; conditions: read-out: apparent Kd, n = 1
# [5] = tested on: PRKAG1; conditions: read-out: apparent Kd, n = 1
# [6] = tested on: PRKCD; conditions: read-out: apparent Kd, n = 1
# [7] = tested on: PRKCQ; conditions: read-out: apparent Kd; compound concentrations:100 nM and 1000 nM (sheet 'Samples'); n = 1
# [8] = tested on: CDKL5; conditions: read-out: apparent Kd, compound concentrations: 100 nM and 1000 nM (sheet 'Samples'), n = 1
# [9] = tested on: MYLK3; conditions: read-out: apparent Kd, n = 1
# [10] = tested on: PIP4K2C; conditions: read-out: apparent Kd, n = 1
# [11] = tested on: CDK7; conditions: read-out: apparent Kd, compound concentrations: 100 nM and 1000 nM (sheet 'Samples'), n = 1
# [12] = tested on: ERCC2; conditions: read-out: apparent Kd; compound concentrations: 100 nM and 1000 nM (sheet 'Samples'), CATDS: 1.0235233347988201E-2; n = 1
# [13] = tested on: PRKD2; conditions: read-out: apparent Kd, n = 1
# [14] = tested on: PRKD3; conditions: read-out: apparent Kd, n = 1
# [15] = tested on: RPS6KA6; conditions: read-out: apparent Kd, n = 1
# [16] = tested on: PTK2B; conditions: read-out: apparent Kd; compound concentrations:100 nM and 1000 nM (sheet 'Samples'); n = 1
# [17] = tested on: STK10; conditions: read-out: apparent Kd; compound concentrations:100 nM and 1000 nM (sheet 'Samples'); n = 1
# [18] = tested on: PTK2; conditions: read-out: apparent Kd; compound concentrations: 100 nM and 1000 nM (sheet 'Samples'), CATDS: 3.2827232082793402E-2; n = 1
# [19] = tested on: PLK4; conditions: read-out: apparent Kd; compound concentrations: 100 nM and 1000 nM (sheet 'Samples'), CATDS: 4.9779081320457601E-2; n = 1
# [20] = compound concentrations:100 nM and 1000 nM (sheet 'Samples')
structure (smiles),measurement,setting,value
O=C1N=C(NCCCc2ccccc2)S/C1=C\c1ccc2ncccc2c1 [RO4493941-000],potency estimated from few doses,"[1]; compound concentrations: 100 nM and 1000 nM (sheet 'Samples'), CATDS: 6.8092992761352805E-2",1090 nM
O=C1N=C(NCc2cccs2)O/C1=C\c1ccc2ncccc2c1 [RO4624208-000],potency estimated from few doses,"[1]; compound concentrations: 100 nM and 1000 nM (sheet 'Samples'), CATDS: 0.15601694862230001",53.8 nM
CCn1c(-c2nonc2N)nc2c(C#CC(C)(C)O)nc(O[C@@H](CN)c3ccccc3)cc21.O=C(O)C(F)(F)F [GSK1007102B],potency estimated from few doses,[2]; [20],23.2 nM
same,potency estimated from few doses,[3]; [20],768 nM
same,potency estimated from few doses,[4]; [20],917 nM
same,potency estimated from few doses,[5]; [20],765 nM
same,potency estimated from few doses,[6]; [20],173 nM
same,potency estimated from few doses,[7],71.9 nM
CNCC#Cc1c(F)ccc2c1/C(=C/c1[nH]ccc1OC)C(=O)N2.Cl [RO0281601-001],potency estimated from few doses,[8]; CATDS: 0.30453752260001898,9.43 nM
same,potency estimated from few doses,"[2]; compound concentrations: 100 nM and 1000 nM (sheet 'Samples'), CATDS: 3.7561417632614502E-2",394 nM
same,potency estimated from few doses,"[3]; compound concentrations: 100 nM and 1000 nM (sheet 'Samples'), CATDS: 2.40121909495257E-2",1380 nM
same,potency estimated from few doses,"[9]; compound concentrations: 100 nM and 1000 nM (sheet 'Samples'), CATDS: 6.4458343159200099E-2",121 nM
c1cnn2ncc(-c3ccnc(Nc4ccc5c(c4)OCCO5)n3)c2c1 [GW806290X],potency estimated from few doses,[8]; CATDS: 7.1122593361459902E-2,94.8 nM
same,potency estimated from few doses,"[1]; compound concentrations: 100 nM and 1000 nM (sheet 'Samples'), CATDS: 2.4296257212368499E-2",1020 nM
same,potency estimated from few doses,"[9]; compound concentrations: 100 nM and 1000 nM (sheet 'Samples'), CATDS: 2.0905091895042499E-2",1690 nM
same,potency estimated from few doses,"[10]; compound concentrations: 100 nM and 1000 nM (sheet 'Samples'), CATDS: 7.0230989511161995E-2",96.8 nM
same,potency estimated from few doses,"[6]; compound concentrations: 100 nM and 1000 nM (sheet 'Samples'), CATDS: 2.1059848271292699E-2",1650 nM
CNCc1ccc(-c2cc(-c3nc(-c4ccc(S(=O)(=O)C(C)C)cc4)cnc3N)on2)cc1 [VE-822],potency estimated from few doses,[10]; [20],186 nM
COc1cc[nH]c1/C=C1\C(=O)Nc2ccc(F)c(C#CC3(O)CCNCC3)c21.Cl [RO0282986-001],potency estimated from few doses,[11]; CATDS: 1.0726954600141701E-2,1020 nM
same,potency estimated from few doses,[8]; CATDS: 0.34989836845243499,2.99 nM
same,potency estimated from few doses,[12],1210 nM
same,potency estimated from few doses,"[2]; compound concentrations: 100 nM and 1000 nM (sheet 'Samples'), CATDS: 3.7276023026690398E-2",68.4 nM
same,potency estimated from few doses,"[3]; compound concentrations: 100 nM and 1000 nM (sheet 'Samples'), CATDS: 1.45077611109678E-2",429 nM
same,potency estimated from few doses,"[9]; compound concentrations: 100 nM and 1000 nM (sheet 'Samples'), CATDS: 1.54633184822493E-2",368 nM
same,potency estimated from few doses,"[4]; compound concentrations: 100 nM and 1000 nM (sheet 'Samples'), CATDS: 1.18517634082691E-2",741 nM
same,potency estimated from few doses,"[5]; compound concentrations: 100 nM and 1000 nM (sheet 'Samples'), CATDS: 1.1749589380403099E-2",761 nM
same,potency estimated from few doses,"[6]; compound concentrations: 100 nM and 1000 nM (sheet 'Samples'), CATDS: 1.2203659987841E-2",680 nM
same,potency estimated from few doses,"[13]; compound concentrations: 100 nM and 1000 nM (sheet 'Samples'), CATDS: 2.5801010504162801E-2",129 nM
same,potency estimated from few doses,"[14]; compound concentrations: 100 nM and 1000 nM (sheet 'Samples'), CATDS: 3.6312689079161402E-2",71.4 nM
same,potency estimated from few doses,"[15]; compound concentrations: 100 nM and 1000 nM (sheet 'Samples'), CATDS: 1.2829138267775601E-2",590 nM
O=C(O)C(F)(F)F.O=c1[nH]ccc2nc(N[C@@H]3CCNC3)nc(Nc3cc(Cl)cc(Cl)c3)c12 [GSK2188764A],potency estimated from few doses,[3]; [20],122 nM
same,potency estimated from few doses,[9]; [20],184 nM
same,potency estimated from few doses,[4]; [20],799 nM
same,potency estimated from few doses,[5]; [20],799 nM
same,potency estimated from few doses,[6]; [20],222 nM
same,potency estimated from few doses,[7],2080 nM
same,potency estimated from few doses,[13]; [20],1300 nM
same,potency estimated from few doses,[14]; [20],1470 nM
same,potency estimated from few doses,[16],46.7 nM
same,potency estimated from few doses,[15]; [20],618 nM
same,potency estimated from few doses,[17],992 nM
CN(C)CC(O)COc1ccc(Nc2nccc(-c3cnn4nc(N5CCOCC5)ccc34)n2)cc1 (stereo not drawn) [GW767488X],potency estimated from few doses,[10]; [20],1440 nM
same,potency estimated from few doses,[13]; [20],28.7 nM
same,potency estimated from few doses,[14]; [20],44.8 nM
CCN(CC)Cc1ccc(Nc2nccc(-c3cnn4ncccc34)n2)cc1 [GW780056X],potency estimated from few doses,[11]; CATDS: 2.0395381874141399E-2,1240 nM
same,potency estimated from few doses,"[13]; compound concentrations: 100 nM and 1000 nM (sheet 'Samples'), CATDS: 2.64855086193518E-2",580 nM
same,potency estimated from few doses,"[14]; compound concentrations: 100 nM and 1000 nM (sheet 'Samples'), CATDS: 3.09987339896893E-2",398 nM
CN(C)CCNC(=O)Nc1ccc(N(C)c2ccnc(Nc3ccc(CS(C)(=O)=O)cc3)n2)cc1.Cl [GW830900A],potency estimated from few doses,[10]; [20],1840 nM
CS(=O)(=O)Nc1ccc(-c2ccnc3[nH]ccc23)cc1 [GSK993273A],potency estimated from few doses,[10]; [20],482 nM
Cl.Cl.NC(CNC(=O)c1cc(Br)c(-c2ccnc3[nH]ccc23)s1)c1ccccc1.NC(CNC(=O)c1cc(Br)c(-c2ccnc3[nH]ccc23)s1)c1ccccc1 (stereo not drawn) [GSK1322949A],potency estimated from few doses,[8]; CATDS: 2.6362691965297801E-2,1670 nM
same,potency estimated from few doses,"[1]; compound concentrations: 100 nM and 1000 nM (sheet 'Samples'), CATDS: 2.3831773073254899E-2",2230 nM
same,potency estimated from few doses,[18],993 nM
CNc1cc(-c2ccc3c(N)n[nH]c3c2)nc(N)n1 [GSK2224810A],potency estimated from few doses,[9]; [20],457 nM
same,potency estimated from few doses,[15]; [20],899 nM
c1ccc(-c2n[nH]cc2Nc2ccnc3ccccc23)nc1 [GW694077X],potency estimated from few doses,"[1]; compound concentrations: 100 nM and 1000 nM (sheet 'Samples'), CATDS: 7.5630271191524906E-2",80.3 nM
same,potency estimated from few doses,"[13]; compound concentrations: 100 nM and 1000 nM (sheet 'Samples'), CATDS: 7.8874466930765497E-2",74 nM
same,potency estimated from few doses,"[14]; compound concentrations: 100 nM and 1000 nM (sheet 'Samples'), CATDS: 6.6484920518239093E-2",104 nM
CN(c1ccc(NC(=O)NCCN2CCOCC2)cc1)c1ccnc(Nc2ccc(CS(C)(=O)=O)cc2)n1.Cl [GW830365A],potency estimated from few doses,[19],1320 nM
CCn1c(-c2nonc2N)nc2cncc(C(=O)N3CC[C@H](N)C3)c21.Cl [SB-772077-B],potency estimated from few doses,[1]; [20],1520 nM
same,potency estimated from few doses,[6]; [20],843 nM
